Data on 31 molecules can be found in PubChem BioAssay AID598 (SRMLSC, 2007).

Broadly, the viability is a read-out of living cells in per cent, often relative to untreated cells.

The structures appear in SMILES notation. The campaign covered roughly 85,000 compounds. About 5,100 (6%) were called active. The list comes from a sample in which actives are over-represented; it also holds similar structures and randomly drawn compounds. Unmarked numbers belong to inactive results.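 The calls were made as follows: active = viability at or below 40%; inactive = viability above 40%.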

The nature of the assay: H69AR cell viability reduction – human, 86K library, primary screen (AID 598).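 Also: multidrug resistant small cell line overexpressing MRP-1 efflux transporter; 100% = mean luminescence of untreated control wells.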 The note with it: H69AR lung tumor viability, ATP luminescence, 72 h; at 10 µM; active compounds read low.
With `O=C(Nc1ccc(Sc2ccc(Br)cc2)cc1)c1ccco1`, the viability is 54.3%.

In the case of `CCn1c(/C=C/c2ccc([N+](=O)[O-])o2)nc2ccccc2c1=O`, the viability was 6.55% (active).

Regarding `CCC(=O)NCCc1nc2ccccc2n1CC`, the viability is 95.2%.

For the molecule `CC1=NN(c2cccc(Cl)c2)C(=O)C12CC(C)=C(C)CS2` (stereo unspecified), the viability was 26.9% (active).

Turning to `COc1ccc(C2=CC(c3cccc(OC)c3)n3nnnc3N2)cc1` (stereo unspecified), the viability is 11.4% (active).

For the molecule `COc1ccc(N2CCN(C(=O)CCc3nc(-c4ccc(C)cc4)no3)CC2)cc1`, the viability was 98.4%.

Take `Cc1nnc(C)n1/N=C/c1ccc(C(C)C)cc1`: the viability is 106%.

Consider `Cc1c(Br)cc(C(=O)N2CCCCCC2)c(C)c1C`, for which the viability is 85.9%.

As to `Cn1c(C(=O)NCCCN2CCN(c3cccc(Cl)c3)CC2)cc2c(=O)n(C)c3ccccc3c21`, the viability was 1.66% (active).

Regarding `NC1=NC(=O)C2(COC(c3ccccc3Cl)OC2)S1` (stereo unspecified), the viability is 92.6%.

`Cc1nc(-c2ccc(NC(=O)c3cccs3)cc2)cs1`: the viability is 70.7%.

As for `COc1ccc(-c2nnc(SCc3cccnc3)o2)cc1`, the viability was 53.3%.

Turning to `CCNS(=O)(=O)c1ccc(NC(=O)Nc2cccc(C(F)(F)F)c2)cc1`, the viability is 9.94% (active).

Turning to `c1ccc(-n2ncc3c2ncn2c(C4CCCCC4)nnc32)cc1`, the viability is 105%.

For `CC(C)Cn1c(CN(Cc2ccccc2)Cc2ccccc2)nc2c1c(=O)n(C)c(=O)n2C`, the viability was 61.6%.

Regarding `CCOc1ccc(NC(=O)c2ccccc2NS(C)(=O)=O)cc1`, the viability was 94.1%.

With `C=C(C)CSc1nc(N)c2c3c(sc2n1)CCC3`, the viability is 92.1%.

With `CCC(=O)Nc1nc2ccccc2n1Cc1ccccc1C`, the viability was 65.7%.

`O=C1C2N=NN(CC(=O)N3N=C(c4cccc5ccccc45)CC3c3ccccc3)C2C(=O)N1c1ccccc1` (stereo unspecified): the viability is 70.5%.

On to `COc1ccc(C(=O)NC(=O)CSc2nnc(-c3ccco3)n2-c2ccccc2)cc1`, for which the viability was 95.2%.

On to `CCn1c(CC(=O)Nc2ccc(C)cc2)nnc1SCC(=O)Nc1nc(C)cs1`, for which the viability is 111%.

Take `Cc1ccccc1-n1nc(C)c2cc(C(=O)NC3CC3)sc21`: the viability is 66.4%.

As to `CC1CCN(C(=O)c2cc3nc(C4CC4)cc(C(F)(F)F)n3n2)CC1`, the viability was 97.6%.

With `CC(=O)c1cc2c(cc1NC(=O)CN1CCCCCC1)OCO2`, the viability was 79.5%.

Consider `CCC(O)CNc1nc(-n2nc(C)cc2C)nc2sc3c(c12)CC(C)(C)OC3` (stereo unspecified), for which the viability is 44.6%.

Consider `CCn1c(C)nc2c1C(=O)c1ccccc1C2=O`, for which the viability is 69.1%.

As for `c1ccc(Nc2nc(N3CCOCC3)c3ccccc3n2)cc1`, the viability is 95.8%.

As to `CC(=NCc1ccco1)c1c(C(F)(F)F)[nH]n(-c2nc3ccccc3s2)c1=O`, the viability was 63.2%.

Turning to `CCOc1c(Br)cc(/C=C2\C(=O)N(CCC#N)N=C2C)cc1OC`, the viability is 26.2% (active).

For `COc1ccccc1N1CC(O)=C(c2nc3ccccc3s2)C1=N`, the viability is 31.6% (active).

Regarding `CC1(C)CC(CC(=O)O)C(=O)O1` (stereo unspecified), the viability is 98%.
